Assay outcomes (PubChem BioAssay)
The list is not random: actives were taken first. Their share in the collection is about 0.69%.
Phagocyt inh = inhibitors of macrophage phagocytosis; J774A.1 macrophage IgG-bead phagocytosis, imaging; inhibition, % at 5 µM; actives 0.07% (n = 110,000); AID 1029;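 active means inhibition above the mean of the plate negative controls plus 5 SD, cut at about 13% in these data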;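 further: phagocytic index as fraction of beads internalized from green versus red external bead signal; plate controls were DMSO negative control for no effect and cytochalasin-D positive control for full effect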
MRP1 act = activates MRP-1; H69AR cells + doxorubicin, viability rescue, CellTiter-Glo; viability increase, % at 10 µM; actives 0.61% (n = 140,000); AID 799;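 active means viability gain under doxorubicin at or above a set limit, the compound median plus 3 SD, cut at about 4.7% in these data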;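 further: MRP-1 overexpressing cells given doxorubicin 25 µM after compound pretreatment; 18-22 h compound pretreatment then 72 h with doxorubicin before readout; 0% = doxorubicin-only wells and 100% = vehicle-treated cells without doxorubicin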
MRP resist rev = MRP-mediated drug resistance reversal | AID 602 | H69AR cells + 2 uM doxorubicin, CellTiter-Glo, 72 h | differential viability (reversal), % at 10 µM | actives 0.04% (n = 85,000);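 active means viability drop by adding the cancer drug above about 55%, with treated viability meeting a 40% cutoff, limit read from the data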;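 further: viability without doxorubicin minus viability with 2 µM doxorubicin for each compound; larger differential means the compound sensitizes cells more to doxorubicin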
* hit, by the source's call; · = not tested or not shown; [ ] = dose if it differs, or a comment.

SMILES	Phagocyt inh	MRP1 act	MRP resist rev
Cc1cccc(OCCCCc2c(C)n[nH]c2C)c1C	-2.8	1.0	1.6
CCOC(=O)C1=C(C)Nc2ncnn2C1c1cccnc1 (configuration not stated)	·	177.3*	-11.5
Cc1cc(Cl)cc(Br)c1OCCNCC(C)O (configuration not stated)	174.1*	-3.8	7.8
N#Cc1nc(COc2ccc(F)cc2)oc1N1CCCC1	3.3	4.8*	-2.2
CCOC(=O)c1c(-c2cccc([N+](=O)[O-])c2)csc1NC(=O)C1CC1	-3.6	-2.1	·
CCCn1cnc2c(sc3nc4c(cc32)CSC(C)(C)C4)c1=O	-0.7	0.5	·
CC(C)c1nnc(NC(=O)CSc2nc3ccccc3s2)s1	-0.9	-0.9	-0.9
COc1cccc(C(=O)NCc2ccc(-c3nc4ccccc4s3)cc2)c1	-1.0	-0.9	·
Cc1ccc(NC(=O)N(Cc2cccs2)Cc2cc3cc4c(cc3[nH]c2=O)OCO4)cc1	-9.6	1.9	·
Cc1nnc(NC(=O)NC(C)N2C(=O)C3C4C=CC(C4)C3C2=O)s1 (configuration not stated)	-2.8	-0.7	·
COc1ccc(S(=O)(=O)O/N=C2\CCCc3ccccc32)cc1	-0.8	-1.2	-0.5
COc1ccc(N2CCN(c3nc(Cl)nc(N4CCOCC4)n3)CC2)cc1	·	8.8*	-7.5
COc1ccccc1C1C(C(=O)c2sc(C)nc2C)=C(O)C(=O)N1CCN1CCOCC1 (configuration not stated)	-0.7	7.6*	·
CC1Cc2ccccc2N1Cc1nc2cc(C(F)(F)F)ccc2c(=O)[nH]1 (configuration not stated)	·	-4.9	-47.6
O=C(CSc1ncn[nH]1)Nc1ccccc1C(=O)O	-0.4	-2.1	-10.4
O=C(NCc1ccc(F)cc1)C(=O)NCC1OCCN1C(=O)c1cccs1 (configuration not stated)	-8.9	5.3*	·
Cc1sc(NC(=O)CN(Cc2ccc(F)cc2)C(=O)C(C)(C)C)c(C(N)=O)c1C	-6.6	0.0	·
Cc1nc2cc(N3CCN(C)CC3)c(NC(=O)Cc3ccccc3)cc2c(=O)n1Cc1ccccc1	-0.3	-1.8	·
COc1ccc(NC(=O)c2cccc(C#N)c2)cc1NS(=O)(=O)c1ccc(F)cc1	-2.0	-1.2	·
CCOc1cc(NC(=O)C2CC2)c(OCC)cc1NC(=O)CCn1nnc2ccccc21	-2.9	-0.4	·
CCOc1ccc(/C=C/C(=O)Nc2ccc3[nH]c(=O)[nH]c3c2)cc1	-7.5	1.8	·
CCOc1ccc(-c2nc(C#N)c(N3CCN(C)CC3)o2)cc1	0.4	0.9	11.5
CCOC(=O)CN1C(=O)S/C(=C/C=C/c2ccc(N(C)C)cc2)C1=O	-8.3	-1.3	·
CCCCOC(=O)Nc1ccc(S(=O)(=O)Nc2ccc([N+](=O)[O-])cc2)cc1	-4.9	4.7*	·
Cc1oc(=O)c(NC(=O)c2cccc(Cl)c2)cc1C(=O)c1ccccc1	·	-4.9	·
SMILES	Phagocyt inh	MRP1 act	MRP resist rev
Cn1c(SCC(=O)c2ccc3c(c2)OCCO3)nnc1C1CC1	·	-2.0	5.4
CCN(CC)c1cc2nc(C)n(Cc3ccccc3)c(=O)c2cc1NC(=O)C1CC1	·	4.8*	-6.5
c1ccc(Oc2cc(-c3ccccc3)ncn2)cc1	·	0.2	·
CC1CN(c2nc3c(c(=O)n(Cc4ccc(Cl)cc4)c(=O)n3C)n2C)CC(C)O1 (configuration not stated)	0.5	-4.8	57.4*
CC(C)(C)c1nc(N2CCN(C(=O)c3ccco3)CC2)c2nnn(Cc3ccccc3)c2n1	·	3.0	-17.1
COc1cc(/C=N/NC(=O)c2cc(-c3cccn3C)n[nH]2)cc(OC)c1OC	-1.9	-2.5	·
Cc1ccc(C(=O)COc2ccccc2-c2ccccc2)cc1C	-2.6	5.0*	·
O=C(COc1cccnc1[N+](=O)[O-])Nc1ccc2c(c1)OC(F)(F)O2	-9.4	5.5*	·
CC1=C(C)CC(C(=O)NNC(=O)c2cccc(Cl)c2)C(C(=O)O)C1 (configuration not stated)	-2.1	4.6	·
Cc1ccccc1/C(N)=N/OC(=O)c1cccs1	-8.7	-4.0	·
O=C(CCCc1ccccc1)Nc1cccnc1	-1.2	-0.5	21.7
O=C(Nc1ccc(N2CCCCC2)c(Cl)c1)c1ncn[nH]1	2.9	8.8*	·
O=C(Nc1ccn(Cc2ccccc2F)n1)c1ccc(COc2cc(Cl)ccc2Cl)o1	·	7.0*	·
COc1ccc(N2CCN(c3nc(NCCO)nc(N4CCOCC4)n3)CC2)cc1	0.8	1.4	19.1
Cc1ccc(NC(=O)CSC2=NCCN2)cc1	·	-0.6	·
Cc1nc(=O)c(-c2ccccc2)c(C)n1-c1ccc(O)cc1	·	5.3*	3.0
CCCCN(CC)CCCNC(=S)Nc1ccc2nc3n(c(=O)c2c1)CCCCC3	-9.5	-4.0	·
Cn1cc(Br)c(C(=O)NNC(=O)c2ccccc2)n1	-5.2	-0.7	·
Cc1nc(NC(=O)CSc2nc3cccnc3n2C2CCCCC2)sc1C	-0.9	-2.1	-4.2
N#Cc1c(-c2ccccc2)nc(SCC(=O)Nc2ccccc2F)[nH]c1=O	-3.2	9.8*	·
CCCCOc1ccc(CSc2n[nH]c(C)n2)cc1	-0.6	-0.4	7.7
CN(C)c1ccc(/C=C(\Cl)c2nc3ccccc3s2)cc1	-2.6	-3.6	·
CCc1noc(C)c1C(=O)Nc1nc(-c2cc(C)ccc2C)c(C)s1	7.9	5.5*	·
CSc1nc(N)nc(SCC(=O)CC(=O)OC(C)C)c1C#N	38.3*[artifact]	0.2	0.4
COc1cccc(C2C(C(=O)c3sc(C)nc3C)=C(O)C(=O)N2CCN2CCOCC2)c1OC (configuration not stated)	-0.7	-0.5	-11.4
SMILES	Phagocyt inh	MRP1 act	MRP resist rev
CCn1c(COc2ccc(Cl)cc2)nnc1SC1CCc2ccccc2C1=O (configuration not stated)	-4.6	7.1*	·
Cc1cc(Cl)cc(Br)c1OCCCCn1cncn1	2.7	0.2	13.3
Cc1ccc(-c2nnn(C(C)C(=O)N3c4ccccc4CCc4ccccc43)n2)cc1 (configuration not stated)	·	3.0	12.9
Nc1ccc(C(=O)OCC(=O)N2c3ccccc3Sc3ccccc32)cc1[N+](=O)[O-]	1.6	8.7*	·
CCOc1ccc(N(CC(=O)NC2CCCC2)C(=O)CSc2nnc(COc3ccccc3)o2)cc1	-0.4	-2.4	·
Fc1ccc(NC(=S)NCc2cccs2)cc1	·	-3.8	·
Cc1ccc(C(=O)Nc2nc(=O)n(C(=O)CC(C)C)s2)cc1	-0.3	3.1	·
COC(=O)Cc1ccc(NC(=S)N2CCN(c3ccc(F)cc3)CC2)cc1	2.0	-1.3	·
Cc1ccc(C2CC(=O)Oc3cc(O)ccc32)cc1 (configuration not stated)	·	-1.0	·
O=C(CC(Nc1ccc(F)cc1)C(=O)OCC(=O)c1cccs1)c1ccccc1 (configuration not stated)	-3.2	5.2*	·
O=[N+]([O-])c1cccc(/C=N/N2CCN(c3ccccn3)CC2)c1	-8.7	2.6	·
CC(C)c1cccc(C(C)C)c1NC(=O)CNCc1ccccc1F	2.8	-2.1	·
O=C(Nc1ccc(N2CCCC2)c(Cl)c1)c1ccco1	0.2	4.9*	8.9
CCCc1cc(-c2nc(-c3ccc(Br)cc3)cs2)ccn1	-6.5	5.0*	·
O=C1C(Cc2ccc(Br)cc2)SC(=Nc2ccccc2)N1c1ccccc1 (configuration not stated)	1.3	-0.9	·
CCOC(=S)N/C(=N\S(=O)(=O)c1ccc(C)cc1)c1ccccc1	0.2	-1.2	·
CCn1c(C)cc(/C=C2\NC(=O)N(Cc3ccc(Cl)cc3)C2=O)c1C	·	9.5*	·
O=C(CN1C(=O)NC2(CCc3ccccc3C2)C1=O)Nc1ccc(F)cc1 (configuration not stated)	-2.4	3.4	·
COC(=O)c1ccc(COc2cc(O)c3c(c2)OC(C)(C)CC3=O)cc1	7.5	6.1*	5.9
COc1ccccc1C(=O)N/N=C(\C)c1ccc(NC(=O)C2CC2)cc1	-5.3	0.7	·
